From PubChem BioAssay (NCATS)
Inconclusive results are not listed. Values without a mark were called inactive. Calls follow the shape of the dose curve; as a rule, active = well fitted activation curve with a large enough effect; inconclusive = small, poorly fitted or top-dose-only effect, or another doubt; inactive = no such curve, though single readings can be large or run the other way.

Target: Rap guanine nucleotide exchange factor 3 (Homo sapiens) (UniProt O95398)
Assay: Counterscreen qHTS for agonist of cAMP-regulated guanine nucleotide exchange factor 3 (EPAC1) (AID 1645889); also: % of control where 0% means no effect; nearly all actives have a fitted effect of over 40% in size
Settings: EPAC1 Rap1B-BODIPY-GDP exchange, fluorescence; series mostly up to 154 µM; activation: at the top concentration
Outline: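 Rap1B-BODIPY-GDP 250 nM + GDP 50 uM; cpds 7-pt, final 9.74 nM–152 uM (activator mode) or from 7.32 nM upwards (inhibitor mode); RT; FI 480/540 nm at 5 and 30 min, then ± cAMP, reread.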

| SMILES | activation |
| --- | --- |
| Oc1ccc2ccccc2c1-c1sc(Nc2ccccc2)n[n+]1-c1ccc(F)cc1 | -127% |
| CC(=O)NC(c1ccc(Cl)cc1)c1ccc2cccnc2c1O (stereo not drawn) | 6.93% [at 30.8 µM] |
| O=C(O)/C(CC(=O)c1ccc(Cl)cc1)=N/Nc1ccc([N+](=O)[O-])cc1[N+](=O)[O-] | 16.6% |
